Screen size: about 57,000 sequences; about 2,900 (5.1%) were called active. No stated cut-off is given here; in the data, active = GI50 up to about 1.1 µM and inactive = higher. A selection follows. Measured potencies and affinities stand elsewhere.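 Values below derive from 48-hour exposures of cells grown in 96-well plates, with endpoints linearly interpolated between the two concentrations bracketing the appropriate inhibition level. GI50 is the concentration that inhibits growth by half.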

The assay has as its system SNB-19. Nature of the assay: NCI tumour cell line growth inhibition, 48 h.
“[Bis(aminomethyl)ethylmethylsilane]tetrachloroplatinum(IV), CHEMBL2146192” gave a GI50 of 5.37 µM. The figure for “[Bis(aminomethyl)tetramethylenesilane]tetrachloropaltinum(IV), CHEMBL2146189” is 12.9 µM; for “[Bis(aminomethyl)diethylsilane]tetrachloroplatinum(IV), CHEMBL2146203” it is 4.05 µM; for “[Bis(aminomethyl)tetramethylenesilane]dichloropaltinum(II), CHEMBL2146205” it is 47.5 µM. The figure for “mu-(1,7-nanodiamine-N,N')bis-(cis-aminedichloroplatimum (II)), CHEMBL2146215” is 39.1 µM; for “[Bis(aminomethyl)pentamethylenesilane]dichloropaltinum(II), CHEMBL2146202” it is 2.79 µM; for “[Bis(aminomethyl)dimethylsilane]tetrachloroplatinum(IV), CHEMBL2146190” it is 8.77 µM.

Turning to CISPLATIN, CHEMBL11359, the GI50 came to 3.19 µM. The figure for “[Bis(aminomethyl)pentamethylenesilane]tetrachloropaltinum(IV), CHEMBL2146204” is 8.02 µM; for “cis-Bis[[(trimethylsilyl)methyl]amino]tetrachloroplatinum(IV), CHEMBL2146191” it is 12.4 µM. The figure for “[Bis(aminomethyl)dimethylsilane]dichloroplatinum (II), CHEMBL2146201” is 24.4 µM.

The values are drawn from ChEMBL document CHEMBL1201862, “PubChem BioAssay data set” (2004).
